Hit rate of the full screen: of about 2,300 compounds, about 550 (24%) were called active. How the calls were made is not given here. The list is a sample of the results. Results with a measured potency or affinity are listed apart.

The nature of the experiment: Vero E6 cell cytotoxicity, dose response, cytotoxicity control for non-replicating M. tuberculosis project, secondary assay (AID 492998). Particulars: series mostly up to 20 µM.
On to `Cc1cccnc1NC(=O)C1COc2ccccc2O1` (stereo unspecified), for which the compound was called inactive. As to `O=C(OCc1nnc(-c2ccccc2)o1)c1cc([N+](=O)[O-])ccc1Cl`, the outcome was inactive. On to `CC(C)OC(=O)c1c2c(n3ccccc13)C(=O)c1ccccc1C2=O`, for which the compound was called inactive.

`O=C(c1ccc(Br)o1)N1CCC(Cc2ccccc2)CC1`: the outcome was inactive. Turning to `O=C(COc1ccc(Br)cc1)Nc1ccc([N+](=O)[O-])cn1`, the outcome was inactive. As to `O=C(N/N=C/c1coc2ccccc2c1=O)c1ccc(Cl)cc1`, the call was inactive. Then `O=C(OCC(=O)N1CCN(c2ccccc2)CC1)c1ccc(Cl)cc1[N+](=O)[O-]`, with “inactive”. Consider `COC(=O)C1=C(N)OC2=C(C(=O)CC(C)(C)C2)C1c1cccnc1` (stereo unspecified), for which the compound was classed as inactive. `O=C(OCC(=O)N1CCCC1)c1cc(Br)ccc1Cl`: the result was inactive. Take `O=C(N/N=C/c1ccccn1)c1cccc(S(=O)(=O)Nc2ccccc2Cl)c1`: the call was inactive. Consider `Cc1ccc2oc(=O)c3cc(C(=O)NCCCN4CCCCCC4)sc3c2c1`, for which the call was inactive. Consider `CS(=O)(=O)Nc1cccc2cccnc12`, for which the call was inactive. The value for `Cc1cc(C)n2nc(S(=O)(=O)Nc3c(Cl)cccc3Cl)nc2n1` was “inactive”; that for `CC1C/C(=N/NC(=O)c2cccc(F)c2)c2ccc(O)cc2C1` (stereo unspecified) was “inactive”; that for `O=C(O)c1ccccc1-c1ccccc1C(=O)Nc1nc2ccccc2s1` was “inactive”. For the compound `CCOCC(=O)Nc1nc2ccc(C)cc2s1`, the call was inactive. Turning to `Cc1ccc2nc(NC(=O)COC(=O)c3ccc(Br)o3)sc2c1`, the compound was called inactive. For the compound `O=C(Nc1nccs1)c1ccccn1`, the result was inactive. With `O=C(Nc1c(F)cc(F)cc1Br)c1cc(-c2ccccc2)on1`, the compound was called inactive. With `O=C(NNc1nc2ccccc2s1)c1ccc(F)cc1`, the outcome was inactive. With `CC1=NN(C(=O)c2ccccc2Cl)C(O)(c2ccccc2)C1` (stereo unspecified), the result was inactive. As for `CCc1nnc(N/N=C/c2ccc(N3CCC(C)CC3)c([N+](=O)[O-])c2)n1N`, the outcome was inactive. Then `COc1ccc(C(=O)COC(=O)c2ccccc2O)c(OC)c1`, with “inactive”; and `COC(=O)c1cc(/C=C/c2ccccc2)on1`, with “inactive”. As for `COc1cc(/C=C2/C(=O)NN(c3ccc(Cl)cc3)C2=O)ccc1OC(=O)c1ccco1`, the compound was called inactive. The value for `CC(C)CNc1nc(=S)nc(N(C)C)[nH]1` was “inactive”; that for `Cc1cccc(NC(=O)COC(=O)CCc2c[nH]c3ccccc23)c1` was “inactive”; that for `O=C(OCC(=O)N1CCN(c2ccccc2)CC1)c1ccc2ccccc2n1` was “inactive”. Regarding `O=[N+]([O-])c1ccc(CN2CCN(c3ccc(F)cc3)CC2)o1`, the result was inactive.

As to `CCOC(=O)c1cc(-c2csc(COc3ccccc3Cl)n2)on1`, the result was inactive. Then `O=C(NCCc1ccccc1)c1nc(-c2cccs2)no1`, with “inactive”. Take `COc1cccc2cc(C(=O)NCc3ccc(F)cc3)c(=N)oc12`: the compound was called inactive. Consider `c1cncc(-c2noc(CC3CCCCC3)n2)c1`, for which the compound was called inactive.

Turning to `CCN1CCC(=NNC(=O)c2ccco2)CC1`, the compound was classed as inactive.

With `O=C1NC2(CCC3(CC2)OCCO3)NN1c1ccc(Cl)cc1`, the call was inactive.

Regarding `CC(NC(=O)c1cccc(F)c1)C1CC2CCC1C2` (stereo unspecified), the outcome was inactive. On to `Cc1ccc(C(C)C)c(OCC(=O)OCc2c(C)noc2C)c1`, for which the outcome was inactive. Regarding `CC1CCN(C(=O)c2ccc(-c3ccccc3Cl)o2)CC1`, the call was inactive. For the compound `O=C(Nc1nc2ccccc2n1CCN1CCCC1)c1ccc(Cl)cc1`, the result was inactive. On to `CCCn1c(CNc2ccccc2O)nc2ccccc21`, for which the result was inactive.

Regarding `Cc1ccc(C(=O)n2c(N)nc3ccccc32)cc1`, the outcome was inactive.

With `Cc1ccc(CC(=O)Nc2ccc(Cl)cn2)cc1`, the compound was classed as inactive. As to `CCn1c(-c2ccco2)nc2ccccc21`, the compound was called inactive. Regarding `COc1cccc(-c2cc3nc4c(c(NCC(C)(C)CN(C)C)n3n2)CCCC4)c1`, the result was inactive. As for `CCOC(=O)CC(NS(=O)(=O)Cc1ccccc1)c1ccc(C)cc1` (stereo unspecified), the compound was classed as inactive. As for `CCOC(=O)COn1c2c(c3c4no[n+]([O-])c4ccc31)CCCC2`, the call was inactive. Then `COC(=O)c1ccccc1NC(=O)C1CC(c2ccc(F)cc2)=NO1` (stereo unspecified), with “inactive”; and `COc1cc(/C=C2/C(=O)NN(c3cccc(C)c3)C2=O)ccc1OC(=O)c1ccco1`, with “inactive”; and `O=C(Oc1cccc2cccnc12)c1cccc(-n2cnnn2)c1`, with “inactive”.

Take `Cc1nc2ccc(NC(=O)c3ccc([N+](=O)[O-])cc3[N+](=O)[O-])cc2s1`: the compound was classed as inactive. In the case of `CCN(CC)CCNC(=O)c1[nH]c2ccc(OCc3ccccc3)cc2c1C`, the compound was classed as inactive.

Take `CSc1ccccc1NC(=O)c1cc(C(C)C)on1`: the result was inactive.

For `O=C(COc1ccc(-c2ccccc2)cc1)Nc1cccnc1`, the call was inactive. For the compound `O=C(OCC(=O)N1CCCCC1)c1cc2ccccc2cc1O`, the compound was called inactive. `CCOC(=O)c1cc2cc3ccccc3cc2oc1=O`: the compound was called inactive.

Regarding `CCOC(=O)COc1ccc(C(=O)c2ccccc2)c(O)c1`, the compound was classed as inactive. On to `Cc1ccn2nc(S(=O)(=O)Nc3c(F)cccc3F)nc2n1`, for which the compound was called inactive. Then `CN(C)CC/C=C1\c2cc(Cl)ccc2Sc2cc(F)c(F)cc21`, with “inactive”; and `COc1ccc(C(=O)Nc2ccccc2C(=O)N/N=C/c2ccco2)cc1`, with “inactive”. Take `CCn1cc(/C=N\NC(=O)c2ccc(F)cc2)cn1`: the outcome was inactive. Consider `Nc1nc2ccccc2n1C(=O)c1ccc(F)cc1`, for which the call was inactive. On to `Cn1c(NC(=O)c2ccccc2)nc2ccccc21`, for which the outcome was inactive. On to `Cc1nc2ccc(NC(=O)COc3cccc(F)c3)cc2s1`, for which the compound was classed as inactive. For `O=C(COC(=O)c1cccc([N+](=O)[O-])c1)NCc1cccs1`, the result was inactive. Then `COc1ccc(CN2CCC(C(=O)Nc3ccc(Oc4cccnc4)cc3)CC2)c(C)c1C`, with “inactive”; and `CSCCOC(=O)COc1ccc(/C=N/NC(=O)c2c(Cl)cnn2C)cc1`, with “inactive”; and `O=C(COc1ccc(Br)cc1)N/N=C1/SCC(=O)N1Cc1ccco1`, with “inactive”. Consider `O=C(C/C=N\OCc1ccc([N+](=O)[O-])cc1)Nc1ccc(Br)cc1`, for which the compound was called inactive.

For the compound `COc1ccccc1CCNC(=O)c1ccc(C)o1`, the result was inactive.

Consider `NC1=NC[C@H](Cc2ccc(O)cc2)N1CCc1cccc2ccccc12`, for which the result was inactive. For the compound `CCCCCCCC(=O)N/N=C(/C)c1c(O)cc(C)oc1=O`, the compound was called inactive. In the case of `Cc1ccc(-c2noc(CCCC(=O)Nc3cccnc3)n2)cc1`, the compound was classed as inactive. Then `CCc1ccc(/C=N/NC(=O)c2ccccn2)cc1`, with “inactive”; and `O=C(N/N=C/C=C/c1ccccc1)c1ccccn1`, with “inactive”; and `Cc1ccc(NCCC(=O)c2cccs2)cc1`, with “inactive”.

Regarding `CCCCCCCC(=O)NNC(=O)c1ccc(F)cc1`, the compound was called inactive.
